High-throughput results as filed in PubChem BioAssay.
The list is not random: actives were taken first. Their share in the collection is about 1.5%.
IDE cell activ = boosts human insulin-degrading enzyme activity in HEK cells. P14735. FAbeta-B cleavage, fluorescence polarization; 0% vehicle, 100% cell-free pure enzyme wells. activation, % at 5.96 µM. 340,000 compounds, 0.073% hits. AID 493087;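 active means activation above the mean of all tested compounds plus 3 SD, set per screening campaign, cut at about 17% in these data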
CRFBP-R2 agonist = CRF-BP/CRF-R2 complex agonism | HEK293 CRF-R2/CRF-BP, calcium dye fluorescence (FLIPR); percent of saturating CRF peptide response | activation, % at 13.2 µM | 350,000 compounds, 0.46% hits;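 active means activation of at least 50%, plus an integration ratio under a set limit after plate pattern correction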;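 further: plate controls were neutral control wells without compound for no effect and CRF at EC100 for full effect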
IDE inh = inhibits human insulin-degrading enzyme in HEK cells; P14735; inhibition, % at 5.59 µM; 320,000 compounds, 0.41% hits; FAbetaB cleavage, fluorescence polarization; AID 434962;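 active means percent inhibition above the average of all tested compounds plus 3 SD, set per screening campaign, cut at about 16% in these data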;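 further: IDE supplied by intact live HEK cells; FP after avidin binding of uncleaved biotin substrate so inhibition keeps polarization high; 0% = DMSO wells and 100% = 60 µM reference IDE inhibitor Ii1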
RTF Ca sens act = increases calcium sensitivity of human cardiac regulated thin filaments; P19429+P45379; IANBD-labeled TnC RTF fluorescence at EC20 calcium; 0% EC20 calcium, 100% full calcium; activation, % at 7.2 µM; 340,000 compounds, 0.24% hits; AID 493008;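 active means activation above the mean over all tested compounds plus 3 SD, cut at about 30% in these data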;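 further: rise in fluorescence read as greater calcium sensitivity of cardiac thin filaments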
CRFBP-R2 block = CRF-BP/CRF-R2 complex antagonism. HEK293 CRF-R2/CRF-BP, CRF-induced calcium fluorescence. inhibition, % at 11.8 µM. 350,000 compounds, 0.59% hits. AID 588475;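 active means inhibition of the ligand-induced calcium signal above about 50% at the single tested concentration, limit read from the data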
RTF Ca sens inh = cardiac RTF calcium desensitization; P19429+P45379; IANBD-labeled cardiac RTF, Ca2+ fluorescence; inhibition, % at 7.15 µM; 340,000 compounds, 0.12% hits; AID 493244;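 active means inhibition above the mean inhibition of all tested compounds plus 3 SD, cut at about 17% in these data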;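 further: assay run at fixed EC70 calcium of 1.6 mM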
IDE cell inh cf = cellular human IDE inhibition, confirmation. HEK cells, FAbetaB cleavage, fluorescence polarization. inhibition, % at 5.59 µM. 1,200 compounds, 51% hits. shares compounds with IDE inh;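 active means mean inhibition across triplicate wells above the cutoff set by the earlier primary insulin-degrading enzyme screen, cut at about 16% in these data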;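 further: 0% = DMSO wells and 100% = 60 µM reference IDE inhibitor Ii1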
HEK cytotox = kills HEK cells in IDE inhibitor counter-screen; AID 449730; inhibition, % at 5.59 µM; 1,200 compounds, 28% hits; shares compounds with IDE inh; HEK293 cytotoxicity, ATP luminescence; in the data active means inhibition above about 22%;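 further: 0% = vehicle wells and 100% = reference cytotoxic drug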
The depositor's hits bear a star; i = inactive; . = no result given.

SMILES	IDE cell activ	CRFBP-R2 agonist	IDE inh	RTF Ca sens act	CRFBP-R2 block	RTF Ca sens inh	IDE cell inh cf	HEK cytotox
N#C/C(=C/c1ccc(O)c(O)c1)c1nc2ccccc2[nH]1	-48.6	19.7	47.2*	11.7	-31.1	-36.5	93.0*	9.0
Cc1nnsc1C(=O)N/N=C/c1ccc2ccccc2c1O	-73.5	147.0*	90.1*	5.8	-170.0	-11.1	113.5*	112.6*
C[C@H](CO)N1C[C@H](C)[C@@H](CN(C)C(=O)NC2CCCCC2)Oc2c(NC(=O)Cc3ccccc3)cccc2C1=O	0.1	-1.7	7.9	4.7	5.3	6.7	.	.
COc1ccc(Cl)cc1NC(=O)C1CCCN(c2cc(C)nc3ncnn23)C1 (stereo unspecified)	-27.2	0.8	16.2*	-1.0	19.2	1.0	13.5	8.9
NC(=O)C1CC(=O)N(c2ccc(OCc3ccccc3Cl)cc2)C1 (stereo unspecified)	7.5	-0.4	2.2	-1.4	1.5	-7.7	.	.
COc1ccc(NC(=O)c2c(N)cnn2C)cc1	2.1	-1.1	1.8	-6.1	-2.8	3.4	.	.
COc1cccc(C2(c3cccc(OC)c3)CC2C(=O)Nc2ccc(F)cc2)c1 (stereo unspecified)	2.2	-3.6	11.4	-2.2	-86.9	-9.4	.	.
Oc1ccc(Cl)cc1C=Nc1ccc2c3c(cccc13)CC2	-3.5	11.6	42.2*	-3.6	-21.7	-35.2	0.3	10.9
CN1/C(=C\C=C2/SC(=S)NC2=O)C(C)(C)c2ccccc21	-131.8	163.8*	115.8*	343.7*	-144.3	i	151.6*	37.7*
COc1ccc(/C=C2\SC(=O)NC2=S)cc1OC	-28.9	15.2	67.8*	19.8	-24.1	-33.3	8.0	16.4
C#CCOCCOCCOCCNc1nc(N2CCN(C(=O)[C@H]([C@@H](C)CC)n3cc([C@@H](N)CC(C)C)nn3)CC2)nc(N2CCN(C(=O)[C@H](Cc3ccc(O)cc3)n3cc([C@@H](N)C(C)CC)nn3)CC2)n1 (stereo partly specified)	0.6	-1.7	16.1*	-1.6	7.5	-6.0	3.3	6.4
N#C/C(=C\c1ccc(N2CCOCC2)o1)C(=O)NC1CCCCC1	-36.6	96.0*	45.7*	45.0*	-85.6	-61.9	48.2*	16.9
CC(=O)c1cccc(NC(=O)/C(=C\c2cccnc2)NC(=O)c2ccco2)c1	2.1	0.5	3.2	-6.6	-2.1	0.7	.	.
Cc1nn(Cc2c(F)c(F)c(F)c(F)c2F)c(C)c1NC(=O)c1ccc(COc2ccc(Cl)cc2Cl)o1	-9.6	1.9	18.5*	-0.4	17.4	-4.9	6.9	34.0*
O=C(COC(=O)Cc1ccc(Cl)cc1Cl)Nc1ccccc1OC(F)F	1.0	-1.2	5.6	-0.8	0.1	-7.2	.	.
Brc1ccc2[nH]c3c(N4CCc5ccccc5C4)ncnc3c2c1	.	0.8	54.5*	.	-58.5	.	40.9*	65.7*
CCN1/C(=C/C(C)=C/c2sc3ccccc3[n+]2CC)Sc2ccccc21	-14.5	1.0	12.3	-2.0	-16.5	1.6	.	.
N#CCc1nc2ccc(S(=O)(=O)N3CCOCC3)cc2s1	-8.1	2.9	45.6*	-1.5	-16.6	-10.4	9.2	9.6
O=C(CC1Sc2ccccc2NC1=O)Nc1cccc(-c2nnc3n2CCCCC3)c1 (stereo unspecified)	-14.5	-0.5	16.5*	0.5	5.8	7.9	8.8	6.2
Cc1ccccc1-n1ccnc1SCC(=O)NCc1ccco1	3.2	0.1	-0.5	-2.0	-8.0	-3.2	.	.
CCOC(=O)C1=CC[C@@H](c2cccc(C)c2)N(S(=O)(=O)c2ccc(C)cc2)[C@H]1C(=O)OCC	-3.7	0.9	16.3*	1.1	8.4	-1.7	13.0	12.2
CCCCN1CC(=O)N2[C@H]3c4ccccc4OC[C@@H]3[C@H](C(=O)OCC)[C@]2(C)C1=O	3.2	-1.0	4.2	-2.7	14.6	0.7	.	.
CCN(CC(=O)Nc1cc(S(=O)(=O)N2CCOCC2)ccc1C)Cc1ccccc1	4.4	0.2	3.4	-0.1	5.8	3.1	.	.
Cc1cc2nc(N3CCN(C(=O)c4ccco4)CC3)sc2cc1C	-12.0	0.1	22.1*	-4.7	-0.8	-9.8	5.2	26.0*
O=C(Nc1ccc(N2CCOCC2)c(Cl)c1)c1ccc(Cl)cc1	-5.0	-0.7	17.5*	-2.9	-6.5	-7.8	4.4	21.2
SMILES	IDE cell activ	CRFBP-R2 agonist	IDE inh	RTF Ca sens act	CRFBP-R2 block	RTF Ca sens inh	IDE cell inh cf	HEK cytotox
CSc1ccccc1OCc1cc(C(=O)N2CCC[C@H]2C(N)=O)no1	0.2	-1.3	-1.7	-4.0	-6.7	0.1	.	.
O=C(NN1C(=O)/C(=C/c2ccc(O)c(O)c2)SC1=S)c1ccccc1	-42.8	10.5	42.6*	8.4	-24.3	-0.3	87.0*	16.8
O=c1oc2c3c4c(cc2c(C(F)(F)F)c1CCN1CCOCC1)CCCN4CCC3	-49.1	708.1	36.9*	70.0*	i	-68.2	67.7*	9.5
Fc1ccc2[nH]c3c(N4CCc5ccccc5C4)ncnc3c2c1	.	-0.4	28.9*	.	-2.6	.	11.5	77.2*
COc1cc(/C=C2\SC(=S)N(NC(=O)c3ccc(O)cc3)C2=O)ccc1O	-85.1	52.6*	85.4*	11.5	-53.4	-19.5	150.2*	9.6
O=S(=O)(Nc1nc2ccccc2s1)c1cc(F)ccc1F	6.3	-1.1	1.4	-8.2	23.6	1.2	.	.
CC(C)(C)C(=O)/C=c1\s/c(=C\c2ccc(-c3ccc([N+](=O)[O-])cc3)o2)c(=O)n1CC(=O)NC(N)=O	-20.1	212.2*	22.3*	53.7*	-139.0	-90.6	77.7*	26.4*
CN1/C(=C\C=C2/C(=O)Oc3ccccc3C2=O)C(C)(C)c2ccccc21	.	322.8*	183.9*	.	-383.4	.	60.6*	23.2*
CC12CCC(=O)N1C(C(=O)Nc1ccccc1N1CCOCC1)CS2 (stereo unspecified)	1.6	0.7	1.1	-4.0	14.6	2.2	.	.
Cc1ccccc1-n1sc2cc(F)ccc2c1=O	-45.9	27.5	72.0*	-3.2	20.9	-3.7	16.8*	80.5*
O=c1c2cc(F)ccc2sn1-c1ccccc1	-25.1	24.8	60.0*	0.8	33.1	8.7	32.6*	82.8*
CCN(CC)c1ccc(/C=N/NC(=O)c2cccc(S(=O)(=O)Nc3ccccc3OC)c2)c(O)c1	-21.2	33.6	33.2*	8.5	-63.8	-13.7	34.5*	99.8*
CC1=CN2C(=N)/C(=C/c3ccco3)C(=O)N=C2S1	-4.0	-4.2	4.1	5.6	-19.3	-8.7	.	.
CCC(=O)N/N=C/c1ccc(-c2ccc([N+](=O)[O-])cc2)o1	6.2	3.3	2.2	0.3	1.4	7.1	.	.
Nc1ccc(-c2cnc3ccccc3n2)cc1	.	-1.3	0.1	.	6.0	.	.	.
COc1cc(/C=C2\SC(=S)N(NC(=O)c3cccnc3)C2=O)ccc1O	-130.1	17.9	114.3*	6.7	-1.0	-6.9	158.5*	8.7
CCN(CC)C(=O)CSC(Nc1ccc(F)cc1)=C(C#N)C#N	-6.3	3.1	4.8	4.6	2.9	-10.4	.	.
CCOC(=O)N1CCC(NC(=O)c2cc3c(=O)[nH]c4ccccc4c3n2C)CC1	3.2	0.4	4.8	0.3	-10.9	4.6	.	.
N#C/C(=C\c1ccc(-c2ccccc2C(=O)O)o1)c1nc2ccccc2[nH]1	-38.3	32.2	31.5*	16.6	-16.2	-21.4	53.4*	3.5
